Holding throughout (test): NCI-60 one-dose screen, 48 h (100 = growth as untreated, 0 = no growth, -100 = all killed)
What all share (details): 10 µM unless noted

The test system of test [1] is SK-MEL-2 melanoma.
Test [2] deals with EKVX NSCLC.
Test [3] deals with SN12C renal.
In test [4] the test system is UO-31 renal.
Test [5] deals with TK-10 renal.
The test system of test [6] is ACHN renal.
The test system of test [7] is CAKI-1 renal.
In test [8] the test system is A498 renal.
The subject of test [9] is CCRF-CEM leukemia.
For test [10], the system named is MOLT-4 leukemia.
Test [11] has as its system SR leukemia.
Test [12] deals with RPMI-8226 leukemia.
Test [13] has as its system OVCAR-8 ovarian.
In test [14] the test system is OVCAR-5 ovarian.
Test [15] concerns OVCAR-4 ovarian.
For test [16], the system named is SK-OV-3 ovarian.
Test [17] relates to IGROV1 ovarian.
Test [18] deals with OVCAR-3 ovarian.
The subject of test [19] is HS 578T breast.
Test [20] concerns NCI/ADR-RES ovarian.

SMILES strings stand for the structures. Values joined by “and” are separate entries in the source; they are usually repeats but may differ in a detail not shown here. Equal entries are not always repeated. About 83,000 compounds went through this panel and 20% of them were active in at least one assay; those are over-represented in the sample as a whole.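 How to read the values: 0–100, growth inhibition (40 = 60% inhibited); 0, no net growth; -100 to 0, cell death (-40 = 40% of starting cells died; -100 = all dead).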 Unmarked numbers belong to inactive results. Active and inactive are the calls of the source. Rule for the calls: active = growth percent below 10; inactive = the rest.

In the case of `COc1nc(N)ncc1-c1ccc2ncnc(N3CCc4cc(F)c(Cl)cc43)c2c1`, the growth in test [1] is 25.7%; in test [2], 24.2%; in test [3] it was -40.9% (active); in [4] it was -32.4% (active); in test [5] it was -50% (active); in test [6], -84.7% (active). Besides, the growth in test [7] is 4.22% (active); in [8] it was -15.6% (active); in test [9], 61.6%; in test [10], 62.9%; in [11], -11.2% (active); in test [12], 14%. Moreover, the growth is -24.1% (active) in [13]; -2.67% (active) in [14]; -84.5% (active) in [15]; -36.6% (active) in test [16]; -45.3% (active) in [17]; -24.7% (active) in test [18]. Also, the growth in test [19] is 7.35% (active); in test [20] it was 18.9%.

On to `COc1cc(CNC(=O)[C@]23CCC(C)(C)CC2C2=CCC4[C@@]5(C)CCC(OC(C)=O)C(C)(C)C5CC[C@@]4(C)[C@]2(C)CC3)ccc1OCc1cn(-c2ccc(Cl)cc2Cl)nn1` (stereo not given in full), for which the growth in test [1] was 99.8%; in [2] it was 86.5%; in test [3], 94.1%; in test [4], 80.2%; in [5], 134%; in [6], 101%. Besides, the growth in [7] was 77.9%; in [8] it was 146%; in test [9] it was 98.2%; in [10], 104%; in [11] it was 103%; in test [12], 89.9%. The growth in test [13] is 102%; in test [14], 102%; in test [15], 102%; in [16] it was 112%; in test [17], 92.8%; in [18], 112%. The growth was 100% in test [19] and 120% in test [20].

`COc1ccc2[nH]c(O)c(N=NC(=O)c3ccc4nc(-c5ccc(Cl)cc5)[nH]c4c3)c2c1`: the growth in test [1] was 109%; in test [2] it was 90.1%; in test [3], 70.7%; in test [4], 95.6%; in test [5] it was 111%; in [6], 104%. Also, the growth in [7] is 93.6%; in test [8], 166%; in test [9], 25.7%; in test [10] it was 15.7%; in test [11] it was 34.2%; in test [12], 103%. The growth in [13] is 48.4%; in [14], 72.1%; in test [15], 48.9%; in [16], 90.8%; in test [17], 78.1%; in [18] it was 71.8%. The growth in test [19] was 37.7%; in test [20], 116%.

`Cc1cccc(C)c1Nc1nnc(-c2c[nH]c3ccccc23)o1`: the growth in [1] was 99.5%; in test [2], 74.6%; in test [3], 87.8%; in test [4], 65.3%; in test [5], 148%; in [6], 93.9%. The growth in test [7] is 82.7%; in [8] it was 134%; in test [9], 106%; in test [10] it was 91.1%; in [11], 91.5%; in test [12] it was 86%. The growth is 101% in test [13]; 103% in test [14]; 102% in test [15]; 76.9% in test [16]; 89% in [17]; 121% in test [18]. The values for the growth in test [19] and in test [20] were 95.9% and 94.9%, respectively.

Turning to `Cc1ccc(C(=O)Nc2cc(-c3ccncc3)cc(C(F)(F)F)c2)cc1C#Cc1cnc2cccnn12`, the growth was 37.9% in test [1]; 64.3% in test [2]; 34.8% in [3]; 31.4% in test [4]; 63.7% in test [5]; 46.6% in [6]. In addition, the growth in test [7] is 40.8%; in [8], 48.9%; in [9], 30%; in [10], 31.3%; in [11] it was -11.9% (active); in test [12], 20%. For the same compound, the growth in test [13] is 50.4%; in test [14], 53.5%; in test [15], 63.5%; in [16], 127%; in test [17] it was 54.4%; in test [18], 95.6%. In addition, the growth in [19] was 23%; in [20], 50.2%.

As to `CC(C)(C)c1ccc(OCc2nc3ccccc3n2-c2cccc(N)c2)cc1`, the growth in test [1] is 62.8% and 109%; in test [2] it was 45.5% and 96.8%; in [3] it was 79.2% and 106%; in test [4], 43.4% and 83.6%; in test [5] it was 93.3% and 111%; in [6], 70.2% and 112%. For the same compound, the growth in test [7] is 44.4% and 95.6%; in test [8], 142% and 126%; in test [9], 46% and 96.1%; in test [10], 25.4% and 90.9%; in test [11], 26.3% and 92.3%; in test [12], 48.3% and 110%. Besides, the growth in [13] is 72.3% and 110%; in test [14], 85.7% and 111%; in [15], 49.6% and 105%; in [16], 103% and 107%; in [17], 65.7% and 108%; in test [18] it was 53.1% and 128%. The growth was 53.9% and 96.3% in [19]; 50.2% and 101% in test [20].

On to `Cc1ccc(O)cc1Nc1nc(SCCN2CCOCC2)nc2c1cnn2CC(Cl)c1ccc(Br)cc1` (stereo not given), for which the growth is -35.9% (active) in test [1]; 21% in test [2]; 20% in test [3]; 6.07% (active) in test [4]; 17.8% in [5]; 1.87% (active) in test [6]. Besides, the growth is -31.5% (active) in [7]; 29.3% in test [8]; 5.71% (active) in [9]; -24.6% (active) in test [10]; -29.4% (active) in test [11]; 16.8% in test [12]. The growth is 20.7% in [13]; 18.8% in test [14]; 32.3% in test [15]; 43.9% in [16]; -1.66% (active) in [17]; 26.5% in [18]. In addition, the growth is -25.8% (active) in test [19] and 7.37% (active) in test [20].

The values above are taken from PubChem BioAssay (NCI).
